Data published in the supplement of paper PMC10849652.
Of roughly 7,900 targets only a part is listed; those with a hit were picked by preference. About 0.6% of all pairs of compound and target were hits. Values without a mark were called inactive.

How the values were obtained:
Assay in all cases: log2 fold change, soluble protein after heating vs DMSO (PISA); higher = thermal stabilisation; K562 cells, 10 uM, 30 min; active = over 0.2 and 3.5 SD of the protein, either way, in both replicates (recomputed)
erlotinib = compound: C#Cc1cccc(Nc2ncnc3cc(OCCOC)c(OCCOC)cc23)c1 [erlotinib]
Method in brief: (§1)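 Aliquots of K562 cells (2×10^6 cells/mL) treated with 10 μM compound for 30 min were heated for 3 min over 48°C-58°C. After pooling and extraction in PBS with 0.5% NP-40 at 4°C, soluble protein from a 21,000xg, 90 min spin was quantified by TMTpro 16plex LC-MS/MS with channel sums equalised. Thermal stability is expressed against control samples, from duplicates, as a log2 fold change.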

[1] = compound: C/C(=N\NC(=O)C1=CC(=CC=C1)S(=O)(=O)N2CCOCC2)/C3=C(C=CC(=C3)Cl)O
Method in brief: as §1

[2] = compound: C1=CC(=C(C=C1Cl)C2=NC3=NC=CN=C3C(=N2)NC4=CC=NC=C4)F
Method in brief: as §1

[3] = compound: C1=CC(=CC=C1C2=NC3=C(N2)C=C(C=C3)C(=O)N)OC4=CC=C(C=C4)Cl
Method in brief: as §1

[4] = compound: C1=CC2=C(C=CC(=C2)/C=C\3/C(=O)NC(=NCC4=CC=CS4)S3)N=C1
Method in brief: as §1

[5] = compound: C1=CC2=NC=CN=C2C=C1/C=C/3\C(=O)NC(=O)S3
Method in brief: as §1

[6] = compound: C1=CC=C(C=C1)C2=NC(=C(N2)C3=CC=NC=C3)C4=CC(=C(C=C4)Cl)O
Method in brief: as §1

[7] = compound: C1=CC=C2C(=C1)C3=NNC4=CC=CC(=C43)C2=O
Method in brief: as §1

[8] = compound: C1CCN(C1)C(=O)NC2=CC=CC(=C2)NC3=NC=C(C(=N3)NCCC4=CN=CN4)Br
Method in brief: as §1

[9] = compound: C1CN(CCC1(CC2=CC=C(C=C2)Cl)N)C3=NC=NC4=C3C=CN4
Method in brief: as §1

IRAK-1-4 Inhibitor I = compound: C1COCCN1CCN2C3=CC=CC=C3N=C2NC(=O)C4=CC(=CC=C4)[N+](=O)[O-] [IRAK-1-4 Inhibitor I]
Method in brief: as §1

ibrutinib = compound: C=CC(=O)N1CCC[C@@H](n2nc(-c3ccc(Oc4ccccc4)cc3)c3c(N)ncnc32)C1 [ibrutinib]
Method in brief: as §1

[10] = compound: CC(=O)c1cnc2ccc(-c3cc(Cl)c(O)c(Cl)c3)nc2c1N[C@H]1CC[C@H](CN(C)C)CC1
Method in brief: as §1

ralimetinib = compound: CC(C)(C)Cn1c(N)nc2ccc(-c3[nH]c(C(C)(C)C)nc3-c3ccc(F)cc3)nc21 [ralimetinib]
Method in brief: as §1

[11] = compound: CC(C)(O)CC(=O)NCCn1ccc2ncnc(Nc3ccc(Oc4cccc(C(F)(F)F)c4)c(Cl)c3)c21
Method in brief: as §1

[12] = compound: CC(C)C1=C2N=C(C=C(N2N=C1)NCC3=CC=CC=C3)NCCCCCCN
Method in brief: as §1

[13] = compound: CC(C)C[C@@H](C=O)NC(=O)[C@H](CC(C)C)NC(=O)[C@H](CC(C)C)NC(=O)OCc1ccccc1
Method in brief: as §1

pinometostat = compound: CC(C)N(C[C@H]1O[C@@H](n2cnc3c(N)ncnc32)[C@H](O)[C@@H]1O)[C@H]1C[C@@H](CCc2nc3cc(C(C)(C)C)ccc3[nH]2)C1 [pinometostat]
Method in brief: as §1

[14] = compound: CC1=C(C(CC(=O)N1)C2=CC=C(C=C2)C(F)(F)F)C(=O)NC3=C(C=C4C(=C3)C=NN4)F
Method in brief: as §1

[15] = compound: CC1=C(C2=C(C=C1)C(=O)C3=CC=CC=C3N2CCCN)C
Method in brief: as §1

## HNRNPF (UniProt P52597)
UniProt P52597, sequence (P52597 whole entry, looked up): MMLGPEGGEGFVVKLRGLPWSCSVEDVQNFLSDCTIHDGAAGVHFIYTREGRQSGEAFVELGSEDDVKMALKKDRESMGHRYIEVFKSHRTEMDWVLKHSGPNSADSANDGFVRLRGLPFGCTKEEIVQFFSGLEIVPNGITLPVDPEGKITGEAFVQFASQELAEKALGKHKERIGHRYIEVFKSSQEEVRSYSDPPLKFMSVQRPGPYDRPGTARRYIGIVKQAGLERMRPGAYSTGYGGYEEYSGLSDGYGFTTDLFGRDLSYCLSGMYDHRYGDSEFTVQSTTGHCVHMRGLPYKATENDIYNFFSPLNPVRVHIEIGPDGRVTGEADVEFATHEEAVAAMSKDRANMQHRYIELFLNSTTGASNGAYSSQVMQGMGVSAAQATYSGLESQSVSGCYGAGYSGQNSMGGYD
erlotinib
  log2 fold change: 0.02
[1]
  log2 fold change: 0.126
[2]
  log2 fold change: -0.036
[3]
  log2 fold change: -0.034
[4]
  log2 fold change: -0.098
[5]
  log2 fold change: 0.017
[6]
  log2 fold change: 0.079
[7]
  log2 fold change: 0.003
[8]
  log2 fold change: -0.044
[9]
  log2 fold change: -0.044
IRAK-1-4 Inhibitor I
  log2 fold change: -0.143
ibrutinib
  log2 fold change: -0.023
[10]
  log2 fold change: -0.1
ralimetinib
  log2 fold change: 0.098
[11]
  log2 fold change: -0.086
[12]
  log2 fold change: -0.279 (active)
[13]
  log2 fold change: 0.069
pinometostat
  log2 fold change: 0.018
[14]
  log2 fold change: 0.05
[15]
  log2 fold change: -0.087

## GNAI3 (UniProt P08754)
UniProt P08754, sequence (P08754 whole entry, looked up): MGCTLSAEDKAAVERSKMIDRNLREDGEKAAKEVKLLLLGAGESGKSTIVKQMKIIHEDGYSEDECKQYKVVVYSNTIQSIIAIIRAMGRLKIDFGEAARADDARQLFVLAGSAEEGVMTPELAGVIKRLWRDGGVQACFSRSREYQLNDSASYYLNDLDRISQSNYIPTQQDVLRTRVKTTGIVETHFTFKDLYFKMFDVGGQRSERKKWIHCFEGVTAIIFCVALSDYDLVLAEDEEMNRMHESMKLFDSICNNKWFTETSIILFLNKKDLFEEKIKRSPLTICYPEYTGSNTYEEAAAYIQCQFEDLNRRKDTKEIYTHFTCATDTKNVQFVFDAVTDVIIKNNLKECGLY
erlotinib
  log2 fold change: -0.078
[1]
  log2 fold change: -0.038
[2]
  log2 fold change: -0.01
[3]
  log2 fold change: 0.205
[4]
  log2 fold change: 0.021
[5]
  log2 fold change: 0
[6]
  log2 fold change: 0.036
[7]
  log2 fold change: -0.026
[8]
  log2 fold change: -0.047
[9]
  log2 fold change: 0.026
IRAK-1-4 Inhibitor I
  log2 fold change: -0.007
ibrutinib
  log2 fold change: 0.083
[10]
  log2 fold change: 0.027
ralimetinib
  log2 fold change: 0.066
[11]
  log2 fold change: 0.083
[12]
  log2 fold change: 0.006
[13]
  log2 fold change: -0.03
pinometostat
  log2 fold change: 0.024
[14]
  log2 fold change: 0.02
[15]
  log2 fold change: 0.038

## GLUD1 (UniProt P00367)
UniProt P00367, sequence (P00367 whole entry, looked up): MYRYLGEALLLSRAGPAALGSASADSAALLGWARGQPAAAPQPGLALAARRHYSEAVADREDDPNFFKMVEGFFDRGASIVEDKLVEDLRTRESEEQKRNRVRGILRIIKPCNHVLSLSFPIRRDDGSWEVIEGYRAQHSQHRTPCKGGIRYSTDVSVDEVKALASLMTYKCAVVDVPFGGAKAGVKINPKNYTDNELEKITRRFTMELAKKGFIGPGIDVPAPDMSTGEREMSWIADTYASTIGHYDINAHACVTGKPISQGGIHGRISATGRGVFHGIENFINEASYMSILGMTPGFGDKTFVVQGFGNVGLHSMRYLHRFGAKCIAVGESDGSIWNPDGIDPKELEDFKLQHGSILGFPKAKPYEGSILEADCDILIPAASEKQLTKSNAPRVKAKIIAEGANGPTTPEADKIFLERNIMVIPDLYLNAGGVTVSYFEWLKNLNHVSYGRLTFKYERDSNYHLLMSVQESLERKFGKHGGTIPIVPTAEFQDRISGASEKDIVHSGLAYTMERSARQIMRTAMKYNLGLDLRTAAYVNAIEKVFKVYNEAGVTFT
erlotinib
  log2 fold change: 0.068
[1]
  log2 fold change: -0.009
[2]
  log2 fold change: 0.051
[3]
  log2 fold change: 0.026
[4]
  log2 fold change: 0.039
[5]
  log2 fold change: -0.018
[6]
  log2 fold change: -0.033
[7]
  log2 fold change: 0
[8]
  log2 fold change: 0.05
[9]
  log2 fold change: -0.027
IRAK-1-4 Inhibitor I
  log2 fold change: 0.02
ibrutinib
  log2 fold change: 0.04
[10]
  log2 fold change: 0.068
ralimetinib
  log2 fold change: 0.023
[11]
  log2 fold change: -0.038
[12]
  log2 fold change: -0.049
[13]
  log2 fold change: 0.012
pinometostat
  log2 fold change: 0.023
[14]
  log2 fold change: -0.076
[15]
  log2 fold change: 0.125

## GLUL (UniProt P15104)
UniProt P15104, sequence (P15104 whole entry, looked up): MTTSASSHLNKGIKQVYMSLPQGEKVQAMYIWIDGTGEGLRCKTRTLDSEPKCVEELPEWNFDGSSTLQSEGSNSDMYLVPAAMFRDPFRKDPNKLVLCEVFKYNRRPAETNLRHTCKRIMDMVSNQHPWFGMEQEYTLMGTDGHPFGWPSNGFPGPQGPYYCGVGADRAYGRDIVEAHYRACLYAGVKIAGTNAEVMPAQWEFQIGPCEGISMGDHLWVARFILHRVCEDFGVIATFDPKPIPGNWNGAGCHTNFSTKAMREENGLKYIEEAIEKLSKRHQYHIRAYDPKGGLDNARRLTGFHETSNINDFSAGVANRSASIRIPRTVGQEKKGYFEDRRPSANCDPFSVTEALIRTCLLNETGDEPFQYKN
erlotinib
  log2 fold change: -0.058
[1]
  log2 fold change: 0.016
[2]
  log2 fold change: 0.027
[3]
  log2 fold change: 0.022
[4]
  log2 fold change: -0.006
[5]
  log2 fold change: -0.003
[6]
  log2 fold change: -0.007
[7]
  log2 fold change: -0.045
[8]
  log2 fold change: -0.037
[9]
  log2 fold change: 0.017
IRAK-1-4 Inhibitor I
  log2 fold change: 0.054
ibrutinib
  log2 fold change: 0.009
[10]
  log2 fold change: -0.049
ralimetinib
  log2 fold change: -0.02
[11]
  log2 fold change: 0.018
[12]
  log2 fold change: 0.058
[13]
  log2 fold change: -0.013
pinometostat
  log2 fold change: -0.021
[14]
  log2 fold change: 0.105
[15]
  log2 fold change: -0.058

## GMEB1 (UniProt Q9Y692)
UniProt Q9Y692, sequence (Q9Y692 whole entry, looked up): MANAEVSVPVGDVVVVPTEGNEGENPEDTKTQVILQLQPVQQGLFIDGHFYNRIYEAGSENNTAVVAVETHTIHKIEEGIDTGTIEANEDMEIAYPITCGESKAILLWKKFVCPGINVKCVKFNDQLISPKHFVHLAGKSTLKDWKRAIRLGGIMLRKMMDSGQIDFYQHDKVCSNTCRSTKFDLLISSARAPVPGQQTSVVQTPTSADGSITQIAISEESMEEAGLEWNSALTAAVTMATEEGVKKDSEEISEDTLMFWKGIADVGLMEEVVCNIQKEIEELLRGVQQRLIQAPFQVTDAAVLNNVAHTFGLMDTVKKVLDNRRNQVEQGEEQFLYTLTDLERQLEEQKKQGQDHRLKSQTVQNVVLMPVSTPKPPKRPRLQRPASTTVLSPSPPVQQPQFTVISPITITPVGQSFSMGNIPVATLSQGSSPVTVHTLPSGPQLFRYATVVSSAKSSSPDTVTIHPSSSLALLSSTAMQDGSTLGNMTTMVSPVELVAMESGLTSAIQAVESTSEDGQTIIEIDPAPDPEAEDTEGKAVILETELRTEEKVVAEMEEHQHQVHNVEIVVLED
erlotinib
  log2 fold change: 0.106
[1]
  log2 fold change: 0.071
[2]
  log2 fold change: 0.012
[3]
  log2 fold change: -0.005
[4]
  log2 fold change: -0.006
[5]
  log2 fold change: 0.009
[6]
  log2 fold change: -0.027
[7]
  log2 fold change: -0.089
[8]
  log2 fold change: 0.004
[9]
  log2 fold change: 0.036
IRAK-1-4 Inhibitor I
  log2 fold change: -0.033
ibrutinib
  log2 fold change: -0.031
[10]
  log2 fold change: -0.021
ralimetinib
  log2 fold change: 0.01
[11]
  log2 fold change: -0.039
[12]
  log2 fold change: -0.044
[13]
  log2 fold change: -0.031
pinometostat
  log2 fold change: 0.022
[14]
  log2 fold change: 0.011
[15]
  log2 fold change: -0.297 (active)

## HOMER1 (UniProt Q86YM7)
UniProt Q86YM7, sequence (Q86YM7 whole entry, looked up): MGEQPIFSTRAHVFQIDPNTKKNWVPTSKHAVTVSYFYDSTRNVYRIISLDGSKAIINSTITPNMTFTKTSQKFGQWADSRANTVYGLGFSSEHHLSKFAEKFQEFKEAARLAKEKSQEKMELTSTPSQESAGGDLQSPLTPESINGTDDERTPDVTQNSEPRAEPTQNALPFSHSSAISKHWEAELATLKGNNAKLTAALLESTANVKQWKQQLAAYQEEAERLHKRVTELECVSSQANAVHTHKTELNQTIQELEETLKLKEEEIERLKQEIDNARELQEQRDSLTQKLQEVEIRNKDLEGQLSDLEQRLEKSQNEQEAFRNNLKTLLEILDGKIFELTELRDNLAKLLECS
erlotinib
  log2 fold change: -0.103
[1]
  log2 fold change: -0.015
[2]
  log2 fold change: -0.05
[3]
  log2 fold change: 0.016
[4]
  log2 fold change: 0.021
[5]
  log2 fold change: 0.074
[6]
  log2 fold change: -0.057
[7]
  log2 fold change: -0.015
[8]
  log2 fold change: 0.062
[9]
  log2 fold change: -0.011
IRAK-1-4 Inhibitor I
  log2 fold change: 0.104
ibrutinib
  log2 fold change: 0.009
[10]
  log2 fold change: -0.043
ralimetinib
  log2 fold change: 0.004
[11]
  log2 fold change: 0.03
[12]
  log2 fold change: 0.034
[13]
  log2 fold change: -0.088
pinometostat
  log2 fold change: -0.225 (active)
[14]
  log2 fold change: 0.038
[15]
  log2 fold change: 0.093

## HDDC2 (UniProt Q7Z4H3)
UniProt Q7Z4H3, sequence (Q7Z4H3 whole entry, looked up): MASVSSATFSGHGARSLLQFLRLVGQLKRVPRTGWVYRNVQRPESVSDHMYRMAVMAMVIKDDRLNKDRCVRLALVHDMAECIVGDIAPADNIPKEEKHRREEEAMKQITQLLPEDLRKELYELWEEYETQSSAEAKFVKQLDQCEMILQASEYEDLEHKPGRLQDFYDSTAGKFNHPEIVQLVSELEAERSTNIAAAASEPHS
erlotinib
  log2 fold change: -0.014
[1]
  log2 fold change: 0.059
[2]
  log2 fold change: 0.039
[3]
  log2 fold change: 0.018
[4]
  log2 fold change: -0.072
[5]
  log2 fold change: 0.034
[6]
  log2 fold change: 0.292 (active)
[7]
  log2 fold change: 0.024
[8]
  log2 fold change: -0.039
[9]
  log2 fold change: 0.076
IRAK-1-4 Inhibitor I
  log2 fold change: 0.04
ibrutinib
  log2 fold change: 0
[10]
  log2 fold change: 0.052
ralimetinib
  log2 fold change: 0.085
[11]
  log2 fold change: 0.003
[12]
  log2 fold change: 0.074
[13]
  log2 fold change: 0
pinometostat
  log2 fold change: -0.076
[14]
  log2 fold change: -0.006
[15]
  log2 fold change: -0.007

## GIGYF2 (UniProt Q6Y7W6)
UniProt Q6Y7W6, sequence (Q6Y7W6 whole entry, looked up): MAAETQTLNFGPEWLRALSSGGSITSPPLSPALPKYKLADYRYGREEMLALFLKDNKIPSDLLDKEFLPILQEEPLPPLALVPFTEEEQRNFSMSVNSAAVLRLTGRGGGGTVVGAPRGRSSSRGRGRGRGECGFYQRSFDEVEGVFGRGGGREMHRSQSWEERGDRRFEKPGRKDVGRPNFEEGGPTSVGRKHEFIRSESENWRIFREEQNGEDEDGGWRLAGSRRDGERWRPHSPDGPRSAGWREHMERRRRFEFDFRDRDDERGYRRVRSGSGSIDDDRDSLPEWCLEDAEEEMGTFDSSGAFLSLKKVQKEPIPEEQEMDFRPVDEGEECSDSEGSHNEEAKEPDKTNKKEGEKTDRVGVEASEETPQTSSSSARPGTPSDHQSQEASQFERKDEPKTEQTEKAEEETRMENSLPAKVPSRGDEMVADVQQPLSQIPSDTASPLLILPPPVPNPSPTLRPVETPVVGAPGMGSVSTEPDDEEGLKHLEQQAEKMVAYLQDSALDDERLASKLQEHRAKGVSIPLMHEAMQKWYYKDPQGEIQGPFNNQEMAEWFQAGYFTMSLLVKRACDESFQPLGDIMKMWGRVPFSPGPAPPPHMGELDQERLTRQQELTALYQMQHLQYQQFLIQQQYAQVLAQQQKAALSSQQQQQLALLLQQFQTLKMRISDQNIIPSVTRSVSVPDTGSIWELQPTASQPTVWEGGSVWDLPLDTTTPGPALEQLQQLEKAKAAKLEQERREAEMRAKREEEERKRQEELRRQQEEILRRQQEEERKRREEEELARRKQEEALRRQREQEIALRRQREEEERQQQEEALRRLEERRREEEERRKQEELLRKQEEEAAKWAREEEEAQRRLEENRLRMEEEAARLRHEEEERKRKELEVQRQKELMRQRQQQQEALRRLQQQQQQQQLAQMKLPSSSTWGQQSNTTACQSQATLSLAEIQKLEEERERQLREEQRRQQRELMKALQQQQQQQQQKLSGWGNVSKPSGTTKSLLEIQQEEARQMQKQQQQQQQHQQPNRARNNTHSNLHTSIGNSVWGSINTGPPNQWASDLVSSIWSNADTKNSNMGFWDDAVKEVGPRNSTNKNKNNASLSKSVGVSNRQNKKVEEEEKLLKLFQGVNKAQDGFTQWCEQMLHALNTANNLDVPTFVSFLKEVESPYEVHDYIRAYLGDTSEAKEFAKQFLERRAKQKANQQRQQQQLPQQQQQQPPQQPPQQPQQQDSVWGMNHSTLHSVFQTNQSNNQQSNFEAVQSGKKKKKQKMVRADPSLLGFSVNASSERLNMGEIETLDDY
erlotinib
  log2 fold change: 0.062
[1]
  log2 fold change: 0.081
[2]
  log2 fold change: -0.022
[3]
  log2 fold change: -0.03
[4]
  log2 fold change: 0.05
[5]
  log2 fold change: 0.014
[6]
  log2 fold change: 0.009
[7]
  log2 fold change: 0.025
[8]
  log2 fold change: -0.039
[9]
  log2 fold change: -0.025
IRAK-1-4 Inhibitor I
  log2 fold change: -0.01
ibrutinib
  log2 fold change: -0.039
[10]
  log2 fold change: -0.316 (active)
ralimetinib
  log2 fold change: -0.041
[11]
  log2 fold change: -0.124
[12]
  log2 fold change: -0.115
[13]
  log2 fold change: 0.01
pinometostat
  log2 fold change: 0.082
[14]
  log2 fold change: 0.005
[15]
  log2 fold change: 0.021

## GSTM4 (UniProt Q03013)
UniProt Q03013, sequence (Q03013 whole entry, looked up): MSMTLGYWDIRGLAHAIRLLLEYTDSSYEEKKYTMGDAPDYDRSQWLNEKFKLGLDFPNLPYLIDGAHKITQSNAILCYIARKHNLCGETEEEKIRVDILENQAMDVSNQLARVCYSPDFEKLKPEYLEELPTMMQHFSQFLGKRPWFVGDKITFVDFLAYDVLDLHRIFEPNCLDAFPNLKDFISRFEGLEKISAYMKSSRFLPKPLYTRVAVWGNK
erlotinib
  log2 fold change: 0.084
[1]
  log2 fold change: -0.029
[2]
  log2 fold change: 0.217
[3]
  log2 fold change: -0.002
[4]
  log2 fold change: -0.038
[5]
  log2 fold change: 0.268
[6]
  log2 fold change: -0.031
[7]
  log2 fold change: -0.128
[8]
  log2 fold change: 0.018
[9]
  log2 fold change: 0.062
IRAK-1-4 Inhibitor I
  log2 fold change: 0.091
ibrutinib
  log2 fold change: -0.028
[10]
  log2 fold change: -0.083
ralimetinib
  log2 fold change: -0.035
[11]
  log2 fold change: -0.103
[12]
  log2 fold change: 0.029
[13]
  log2 fold change: -0.008
pinometostat
  log2 fold change: -0.05
[14]
  log2 fold change: -0.036
[15]
  log2 fold change: 0.115
